Laboratory results as given in PubChem BioAssay AID588727 (Southern Research Specialized Biocontainment Screening …, 2011).
The whole screen tested about 350,000 compounds, of which about 450 (0.13%) were called active. How the calls were made is not given here. A selection follows. Entries with a potency or affinity are not part of this list.

assay: inhibitors of VEEV TC-83 cytopathic effect, confirmation, Vero cells (AID 588727); conditions: VEEV TC-83 cytopathic effect inhibition, at 20 µM; hits give high values unless noted

SMILES | inhibition
CNc1nc(C)c(C#N)c(-c2ccccc2)c1C(C)=O | 0.76% (inactive)
CC[C@]12c3[nH]c4ccccc4c3CCN1C(=O)C(CC(=O)NCCC1=CCCCC1)C[C@@H]2C(=O)N1CCN(C(=O)c2ccco2)CC1 (stereo partly specified) | inactive
CC(C)c1c(C(=O)N/N=C/c2ccc(OCc3ccccc3)cc2)nnn1-c1nonc1N | 2.29% (inactive)
FC(F)(F)c1cccc(Cc2noc(CN(Cc3ccccn3)CC3CCCO3)n2)c1 (stereo unspecified) | 6.18% (inactive)
CCc1ccccc1NC(=O)C1=CN2CCS(=O)(=O)N=C2C=C1 | 4.92% (inactive)
COC(=O)c1ccc(CSc2ccccc2NC(=S)Nc2cccc(SC)c2)o1 | 5.66% (inactive)
COC(=O)[C@@H](Cc1ccccc1)NC(=O)CC[C@H]1O[C@@H](n2cc(C)c(=O)[nH]c2=O)C[C@@H]1O | inactive
Cc1sc2nc(SCC(=O)c3cccs3)n(Cc3ccco3)c(=O)c2c1C | 0.85% (inactive)
C=CCn1c(SCC(=O)c2cccs2)nc2sc(C)cc2c1=O | 5.28% (inactive)
CCOCCCNC(=O)c1cn(C)c(=O)c2cc(OC)c(OC)cc12 | 2.15% (inactive)
c1ccc(C(c2c[nH]c3ccccc23)c2c[nH]c3ccccc23)nc1 | 6.07% (inactive)
CCOC(=O)c1c(-c2ccc(F)cc2)csc1NC(=O)c1c(-c2ccccc2)noc1C | 9.91% (inactive)
CCOCc1nnc(NC(=O)c2c(-c3ccccc3)noc2C)s1 | 2.18% (inactive)
CCC(CC)c1nnc(NC(=O)c2c(-c3ccccc3)noc2C)s1 | inactive
CCOC(=O)c1c(-c2cccc(C)c2)csc1NC(=O)C1CC=CCC1C(=O)O (stereo unspecified) | 1.95% (inactive)
COC(=O)c1sccc1NC(=O)c1c(-c2ccccc2)noc1C | 0.71% (inactive)
COC(=O)c1c(-c2ccccc2)noc1C | inactive
Cn1c(=O)c2c(nc(OCc3cccnc3)n2Cc2c(F)cccc2Cl)n(C)c1=O | inactive
Cc1ccc(NC(=O)C2CC(=O)N(c3ccc4c(c3)OCCO4)C2)nc1 (stereo unspecified) | 0.81% (inactive)
COc1ccc(NC(=O)c2cc(S(=O)(=O)Nc3ccc(OC)cc3)cs2)cc1 | 1.17% (inactive)
O=C1CCc2cc(S(=O)(=O)N3CCC(C(=O)NC4CCCCCCC4)CC3)ccc2N1 | 0.11% (inactive)
CC1CCCCN1C(=O)CSc1nc(N)cc(=O)[nH]1 (stereo unspecified) | 0.79% (inactive)
COC(=O)Cc1ccc(NC(=S)NCCSc2ccc(C)cc2)cc1 | 0.04% (inactive)
CCOC(=O)c1cnc(N2CCOCC2)[nH]c1=O | inactive

SMILES | inhibition
O=c1ccc(Cl)cn1Cc1ccccc1F | 0.68% (inactive)
CCCNC(=O)CSc1nnc(NC(=O)C2CC(=O)N(c3ccccc3OC)C2)s1 (stereo unspecified) | 0.13% (inactive)
Nc1nc(NCCO)nc(NC2CCCCC2)c1[N+](=O)[O-] | 3.17% (inactive)
CN(C)CCCNc1nc(N)c([N+](=O)[O-])c(NC2CCCCC2)n1 | 1.04% (inactive)
OCC1CCCCN1C(=S)NCc1ccco1 (stereo unspecified) | 2.33% (inactive)
O=C(NNC(=O)c1ccc2ccccc2c1)c1cccc(F)c1 | 0.5% (inactive)
COc1ccccc1NS(=O)(=O)c1ccc(C(=O)N2CCN(c3ccccn3)CC2)cc1 | 12.1% (inactive)
COc1cc2cc(CN(CCO)S(=O)(=O)c3ccccc3)c(=O)[nH]c2cc1OC | 2.19% (inactive)
CCOC(=O)C(CC)n1cnc2sc3c(c2c1=O)CCC3 (stereo unspecified) | 2.46% (inactive)
CN(C)/C=C/C(=O)/C=C/c1ccc(Cl)cc1Cl | inactive
CCNc1ccc(Br)cc(C(=O)/C=C/c2ccccc2Cl)c1=O | 2.29% (inactive)
CCc1ccc(/C=C/C(=O)c2cc(Br)ccc(=O)c2O)cc1 | 2.12% (inactive)
COc1ccc(/C=C/C(=O)c2cc(Cl)cc(Cl)c2O)c(OC)c1 | 0.43% (inactive)
CC(=O)Nc1ccc(S(=O)(=O)Nc2ccc3c(c2)OCO3)cc1 | inactive
Cc1ccc(-c2cc(C(=O)NCCCn3ccnc3)c3ccccc3n2)s1 | 10.3% (inactive)
CC(OC(=O)Cn1cnc2ccccc2c1=O)C(=O)N(C)c1ccccc1 (stereo unspecified) | 1.86% (inactive)
Cc1cc(SCC(=O)c2cc3ccccc3o2)nc2ccccc12 | inactive
COc1ccc(NC(=O)CSc2nc3ccccc3c(=O)n2CCC(=O)N2CCCCC2)cc1 | 10.7% (inactive)
CCN(C(=O)c1cccc(Br)c1)c1ccccc1 | 1.28% (inactive)
CCn1c(-c2nonc2NC(=O)c2ccccc2)nc2ccccc21 | inactive
CCC(=O)Nc1nonc1-c1nc2ccccc2n1CC(C)C | 0.38% (inactive)
N#CCCn1c(-c2nonc2NC(=O)c2ccccc2Cl)nc2ccccc21 | inactive
CC(=O)Nc1nonc1-c1nc2ccccc2n1CCC(C)C | 2.19% (inactive)
CCOc1ccccc1Nc1ccnc2cc(Cl)ccc12 | 0.76% (inactive)

SMILES | inhibition
C=C1CCN([C@@H](Cc2ccccc2)C(=O)NC2CCN(Cc3ccccc3)CC2)S(=O)(=O)c2ccccc21 | inactive
CCCN1C2CCCC1CC(NC(=O)c1ccc(Br)cc1)C2 (stereo unspecified) | 0.23% (inactive)
CCN(CC)S(=O)(=O)c1ccc(Cl)c(C(=O)OCC(=O)c2c(N)n(C)c(=O)n(C)c2=O)c1 | 2.96% (inactive)
COCCCNC(=O)c1cc(C(=O)Cc2ccccc2)c[nH]1 | 0.38% (inactive)
O=C(CCn1c(=S)oc2ccccc21)Nc1cccc(O)c1 | 1.38% (inactive)
COc1ccc(C2c3[nH]c4ccccc4c3CCN2C(=O)c2ccc(=O)n(C)n2)c(F)c1 (stereo unspecified) | 1.1% (inactive)
COc1ccc(C2c3[nH]c4ccccc4c3CCN2C(=O)c2cn3ccccc3n2)c(F)c1 (stereo unspecified) | 8.94% (inactive)
CCC(CC)c1nc(C(N)=O)c2[nH]c(=O)n(-c3ccc(OC)c(OC)c3)c2n1 | 1.45% (inactive)
NNc1nc(-c2ccccc2)cc(-c2ccc(Br)cc2)n1 | 7.9% (inactive)
CN1OC[C@@H]2CN(C(=O)C(C)(C)C)[C@H](c3cccc(Br)c3)C[C@@H]21 | inactive
Clc1ccc(-c2cc(C3CCNCC3)[nH]n2)cc1 | 0.74% (inactive)
c1ccc2c(-c3cc(C4CCNCC4)[nH]n3)cccc2c1 | 6.53% (inactive)
CC(OC(=O)c1cc(S(=O)(=O)N2CCOCC2)ccc1F)C(=O)NCC1CCCCC1 (stereo unspecified) | 0.1% (inactive)
O=C(N/N=C/c1cccnc1)c1ccc(NC(=O)c2ccccc2Cl)cc1 | 1.2% (inactive)
O=C(NCCN1CCN(C(=O)c2cccc(OC(F)F)c2)CC1)c1cccc(OC(F)F)c1 | 0.88% (inactive)
O=C(N[C@@H]1CCC(=O)N(CC[C@H](Sc2ccc(Br)cc2)c2ccccc2)CC1)OCc1ccccc1 | 1.21% (inactive)
O=C(/C=C/c1cccs1)Nc1nc(-c2ccccc2)cs1 | 10.2% (inactive)
Cc1ccc(-c2csc(NC(=O)/C=C/c3cccs3)n2)cc1C | 7.86% (inactive)
COc1ccc(OC)c(/C=N/n2c(COc3ccccc3)n[nH]c2=S)c1 | 1.2% (inactive)
Cc1sc(NC(=S)NC(=O)c2ccccc2)c(C#N)c1C | 1.72% (inactive)
Cc1sc(NC(=S)NC(=O)c2ccco2)c(C#N)c1C | 0.86% (inactive)
Cc1cccc(S(=O)(=O)N(C)C[C@H]2OCc3cn(nn3)CCCC(=O)N([C@@H](C)CO)C[C@@H]2C)c1 | 0.62% (inactive)
O=S(=O)(c1ccc(F)cc1)N1CCC2(CC1)OCCO2 | 0.49% (inactive)
COC(C[C@H](O)C[C@H](O)[C@@H](C)OCc1ccccc1)OC | 0.19% (inactive)

SMILES | inhibition
CCn1c(C)nc2cc(C(=O)OC)ccc21 | 0.32% (inactive)
CCn1c(C)nc2cc(C(=O)OCCC(F)(F)F)ccc21 | 8.24% (inactive)
Cc1cc(C)nc(NS(=O)(=O)c2ccc(NC(=O)c3ccc(N4C(=O)CCC4=O)cc3)cc2)n1 | inactive
Nc1ccn([C@@H]2O[C@H](CO)[C@@H](O)[C@H]2O)c(=O)n1 | 0.98% (inactive)
Nc1ccn([C@@H]2O[C@H](CO)[C@@H](O)[C@@H]2O)c(=O)n1 | inactive
CNC(=S)N(Cc1ccccc1)Cc1cccnc1 | 3.13% (inactive)
CCOC(=O)c1c(NC(=O)CSc2nnc(-c3ccccc3)o2)sc(C(C)=O)c1C | 2.08% (inactive)
CC(OC(=O)/C=C/c1cccc(C(F)(F)F)c1)C(=O)NC1CCCCC1C (stereo unspecified) | 3.48% (inactive)
Cc1ccc(NC(=O)/C(C#N)=N/Nc2ccc(C(=O)O)cc2)c(C)c1 | 1.78% (inactive)
CNC(=O)C(=O)Nc1ccc(C)cc1C | 0.04% (inactive)
CCOC(=O)c1ccc(CC2S/C(=C(\C#N)C(C)=O)NC2=O)cc1 (stereo unspecified) | 1.08% (inactive)
C/C(=N\N=C1\NC(=O)C(Cc2ccccc2)S1)c1ccccc1 (stereo unspecified) | 1.26% (inactive)
CC(=O)/C(C#N)=C1\NC(=O)C(Cc2ccc(F)cc2)S1 (stereo unspecified) | 9.23% (inactive)
CC(C)=N/N=C1/NC(=O)C(Cc2ccccc2)S1 (stereo unspecified) | 2.54% (inactive)
CN1CCN(c2nc3cc(N4CCOCC4)ccc3s2)CC1 | inactive
CN1CCN(c2ccc3nccnc3c2)CC1 | 0.19% (inactive)
O=C1CNC(=O)/C(=C\c2ccc(F)cc2)N1 | inactive
CCOC(=O)COc1cc2c3c(c(=O)oc2cc1C)CCCC3 | 1.83% (inactive)
CCOC(=O)CSc1nnc(NC(=O)CN2CCCCC2)s1 | inactive
CC(=O)Nc1ccc(S(=O)(=O)N(C)CC(=O)OC(C)C(=O)NC2(C#N)CCCCC2)cc1 (stereo unspecified) | 0.4% (inactive)
COc1ccc(NC(=O)COc2ccc(CNCCCN3CCOCC3)cc2OC)cc1 | inactive
CCOc1cc(CNCCCN2CCOCC2)ccc1OCC(=O)NC(C)(C)C | 0.44% (inactive)
COc1ccc(N2CCN(CCCn3c(=S)[nH]c4ncccc4c3=O)CC2)cc1 | 26.7% (inactive)
CCCCn1c(=S)[nH]c2ncccc2c1=O | 1.76% (inactive)
